According to PubChem BioAssay (Tox21):
Results filed as inconclusive are left out. Where a call stands in place of a potency, no number is given. Some compounds were tested as several samples or in several runs, with calls that do not always agree. Activity calls are given as the source filed them. Unless noted, calls come from the whole dose curve.

Assays:
[1] = qHTS assay to identify small molecule antagonists of the sonic hedgehog signaling (Shh) pathway (AID 1259369); note: nearly all actives have a fitted effect of over 45% in size; note: potency is the fitted concentration of half-maximal effect
How it was run: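 3T3Gli1-Luc, conditioned-medium-stimulated, 24hr cpd, 37C/5% CO2; Gli1-driven firefly Luc luminescence after 30min RT with luciferase reagent. Cells plated 4hr before cpd.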

[2] = qHTS assay to identify small molecule agonists of the estrogen receptor beta (ER-beta) signaling pathway - cell viability counter screen (AID 1259380; active = well fitted curve in the direction sought with a large enough effect in the repeat runs; an effect the other way counts as inactive or inconclusive; note: potency is the fitted concentration of half-maximal effect; nearly all actives have a fitted effect of over 30% in size)
How it was run: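 HEK293T ER-beta-UAS-bla; 2% CS-FBS; 6 hr pre-plate, 16 hr cpd at 37C/5% CO2; LiveBLAzer read first, then CellTiter-Glo 30 min RT, luminescence.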

[3] = target: Androgen receptor (Homo sapiens) (UniProt P10275); test: qHTS assay to identify small molecule agonists of the androgen receptor (AR) signaling pathway in the presence of an antagonist (AID 1259381); note: nearly all actives have a fitted effect of over 15% in size
How it was run: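 MDA-kb2 cells, 3,000/well, rested 5hr at 37C/0% CO2 → nilutamide 3.0uM final or buffer → compounds, 15 conc. → 16hr at 37C → ONE-Glo, 30min RT → luminescence.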

[4] = qHTS assay to identify small molecule antagonists of the estrogen receptor beta (ER-beta) signaling pathway - cell viability counter screen (AID 1259382; active = well fitted curve in the direction sought with a large enough effect in the repeat runs; an effect the other way counts as inactive or inconclusive; note: nearly all actives have a fitted effect of over 55% in size; note: potency is the fitted concentration of half-maximal effect)
How it was run: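 Cells: ER-beta-UAS-bla HEK293T, 2,000/well, 2% CS-FBS, 6 hr settle. Cpd + E2 (1nM final), 16 hr, 37C/5% CO2. Bla FRET substrate 2 hr RT, then CellTiter-Glo 30 min RT, luminescence.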

[5] = target: Estrogen receptor (Homo sapiens) (UniProt P03372); test: qHTS assay to identify small molecule agonists of the estrogen receptor alpha (ER-alpha) signaling pathway in the presence of an antagonist (AID 1259383); note: top concentration of the series differs between compounds; nearly all actives have a fitted effect of over 15% in size
How it was run: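 VM7Luc4E2, endog. ER-alpha + 4×ERE-luc; charcoal-stripped FBS, phenol red-free, 5 d; 24hr plating; +10.0nM ICI-182,780 (final); cpds 15 conc, 22hr, 37C/5% CO2; ONE-Glo luminescence.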

[6] = qHTS assay to identify small molecule agonists or antagonists of the thyroid stimulating hormone receptor (TSHR) signaling pathway - wild type cell line counter screen (AID 1259384)
How it was run: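 Wild-type HEK293 cells were plated 18 h at 37 C/5% CO2, pin-dosed with compound plus Ro20-1724 medium, held 30 min at room temperature, then given cAMP-d2 and anti-cAMP-cryptate; fluorescence was read after 1 h. Fifteen concentrations, triplicate.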

[7] = target: Thyrotropin receptor (Homo sapiens) (UniProt P16473); test: qHTS assay to identify small molecule antagonists of the thyroid stimulating hormone receptor (TSHR) signaling pathway (AID 1259385); note: nearly all actives have a fitted effect of over 20% in size
How it was run: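 TSHR-HEK293 cells were plated and held 18 h at 37C/5% CO2, then given compound plus Ro20-1724 and stimulated with TSH at 1.5 ng/mL final. After 30 min at room temperature, cAMP was detected with cAMP-d2/anti-cAMP-cryptate (1 h) by fluorescence.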

[8] = qHTS assay to identify small molecule agonists of the progesterone receptor (PR) signaling pathway - cell viability counter screen (AID 1346799); note: nearly all actives have a fitted effect of over 45% in size; note: potency is the fitted concentration of half-maximal effect
How it was run: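 In parallel with the beta-lactamase readout, cytotoxicity toward PR-UAS-bla HEK293T cells was measured by CellTiter-Glo luminescence following 16 hr compound incubation in 2% charcoal-stripped FBS medium.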

[9] = qHTS assay to identify small molecule agonists of the TGF-beta/Smad signaling pathway - cell viability counter screen (AID 1346829; active = well fitted curve in the direction sought with a large enough effect in the repeat runs; an effect the other way counts as inactive or inconclusive; note: nearly all actives have a fitted effect of over 45% in size; note: potency is the fitted concentration of half-maximal effect)
How it was run: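 CellTiter-Glo luminescence readout; SBE-bla HEK 293T cells, overnight plating, compound 5 hr at 37 C/5% CO2, then bla substrate 2 hr RT, then CellTiter-Glo 30 min RT.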

[10] = qHTS assay to identify small molecule agonists of the TGF-beta/Smad signaling pathway (AID 1346859; active = well fitted activation curve with a large enough effect in the signal ratio in the repeat runs, not every such curve was filed as active; the % refers to the signal ratio; note: series mostly up to about 77 µM)
How it was run: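 After overnight seeding, SBE-bla HEK 293T cells are dosed with compounds in DMSO and kept 5 hr at 37 C, 5% CO2. LiveBLAzer-type FRET substrate is then applied for 2 hr at room temperature.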

[11] = target: Thyrotropin-releasing hormone receptor (Homo sapiens) (UniProt P34981); test: qHTS assay to identify small molecule agonists of the thyrotropin-releasing hormone receptor (TRHR) signaling pathway (AID 1346891);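 note: HEK293 cells expressing TRHR with calcium dye readout; series mostly up to about 58 µM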
How it was run: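 Compounds were tested as agonists at 15 concentrations, in triplicate, on TRHR-Hek293 cells; calcium-sensitive dye fluorescence was recorded for 3 min following addition.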

[12] = qHTS assay to identify small molecule agonists of the androgen receptor (AR) signaling pathway in the presence of an antagonist - cell viability counter screen (AID 1259379; active = well fitted curve in the direction sought with a large enough effect in the repeat runs; an effect the other way counts as inactive or inconclusive; note: nearly all actives have a fitted effect of over 25% in size; note: potency is the fitted concentration of half-maximal effect)
How it was run: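 Cells: MDA-kb2 (MMTV-luc, AR and GR elements), 3,000/well, 5 hr settle. Added: nilutamide 3.0uM final, then compounds (15 conc.). Incubation: 16 hr, 37C, no CO2. Read-out: CellTiter-Fluor, 1 hr, fluorescence.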

[13] = qHTS assay to identify small molecule agonists of the estrogen receptor alpha (ER-alpha) signaling pathway in the presence of an antagonist - cell viability counter screen (AID 1259386; active = well fitted curve in the direction sought with a large enough effect in the repeat runs; an effect the other way counts as inactive or inconclusive;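 note: cells exposed to compounds for 22 h at 37 °C before the viability read; nearly all actives have a fitted effect of over 30% in size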; note: potency is the fitted concentration of half-maximal effect)
How it was run: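 VM7Luc4E2, stripped-serum pre-culture 5 d; 24hr plating; +ICI-182,780 10.0nM final; cpds 15 conc, 22hr, 37C/5% CO2; CellTiter-Fluor added at 21hr, fluorescence 1hr later.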

[14] = target: Progesterone receptor (Homo sapiens) (UniProt P06401); test: qHTS assay to identify small molecule antagonists of the progesterone receptor (PR) signaling pathway (AID 1346795; active = well fitted inhibition curve with a large enough effect in the signal ratio in the repeat runs, not every such curve was filed as active; the % refers to the signal ratio; note: potency is the fitted concentration of half-maximal effect)
How it was run: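 Fluorescence intensity measured 2 hr after adding beta-lactamase FRET substrate to PR-UAS-bla HEK293T cells that had been co-treated 16 hr with compound and 1 nM R5020 (final concentration) in 2% charcoal-stripped FBS.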

[15] = qHTS assay to identify small molecule antagonists of the TGF-beta/Smad signaling pathway - cell viability counter screen (AID 1346824; active = well fitted curve in the direction sought with a large enough effect in the repeat runs; an effect the other way counts as inactive or inconclusive; note: nearly all actives have a fitted effect of over 50% in size)
How it was run: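 SBE-bla HEK 293T cells were plated overnight at 37 C, then given compounds in DMSO plus TGF-beta1 (added as 0.25 ng/mL solution) for 5 hr. After the bla read, CellTiter-Glo was added to the same wells and luminescence read after 30 min at room temperature.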

[16] = qHTS assay to identify small molecule antagonists of the progesterone receptor (PR) signaling pathway - cell viability counter screen (AID 1346798; active = well fitted curve in the direction sought with a large enough effect in the repeat runs; an effect the other way counts as inactive or inconclusive; note: nearly all actives have a fitted effect of over 50% in size; note: potency is the fitted concentration of half-maximal effect)
How it was run: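 CellTiter-Glo luminescence; PR-UAS-bla HEK293T, 3,000 cells/well; compound + R5020, 16 hr, 37C/5% CO2; 30 min RT before read.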

[17] = target: Thyrotropin-releasing hormone receptor (Homo sapiens) (UniProt P34981); test: qHTS assay to identify small molecule antagonists of the thyrotropin-releasing hormone receptor (TRHR) signaling pathway (AID 1346877; active = well fitted inhibition curve with a large enough effect in the repeat runs, not every such curve was filed as active; note: series mostly up to about 51 µM)
How it was run: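 Intracellular calcium fluorescence, read kinetically every second over 3 min, reports TRH-evoked signalling in HEK293 cells carrying TRHR. Test compounds were added 5 min ahead of a 1 nM TRH challenge.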

[18] = target: Progesterone receptor (Homo sapiens) (UniProt P06401); test: qHTS assay to identify small molecule agonists of the progesterone receptor (PR) signaling pathway (AID 1346784); note: nearly all actives have a fitted effect of over 30% in size
How it was run: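 Fluorescence from LiveBLAzer B/G FRET substrate cleavage (2 hr, RT) reported PR activation in PR-UAS-bla HEK 293T cells treated 16 hr at 37C/5% CO2 with compounds; medium contained 2% charcoal-stripped FBS.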

Chain of Thyrotropin receptor (Homo sapiens) (P16473 whole entry, looked up): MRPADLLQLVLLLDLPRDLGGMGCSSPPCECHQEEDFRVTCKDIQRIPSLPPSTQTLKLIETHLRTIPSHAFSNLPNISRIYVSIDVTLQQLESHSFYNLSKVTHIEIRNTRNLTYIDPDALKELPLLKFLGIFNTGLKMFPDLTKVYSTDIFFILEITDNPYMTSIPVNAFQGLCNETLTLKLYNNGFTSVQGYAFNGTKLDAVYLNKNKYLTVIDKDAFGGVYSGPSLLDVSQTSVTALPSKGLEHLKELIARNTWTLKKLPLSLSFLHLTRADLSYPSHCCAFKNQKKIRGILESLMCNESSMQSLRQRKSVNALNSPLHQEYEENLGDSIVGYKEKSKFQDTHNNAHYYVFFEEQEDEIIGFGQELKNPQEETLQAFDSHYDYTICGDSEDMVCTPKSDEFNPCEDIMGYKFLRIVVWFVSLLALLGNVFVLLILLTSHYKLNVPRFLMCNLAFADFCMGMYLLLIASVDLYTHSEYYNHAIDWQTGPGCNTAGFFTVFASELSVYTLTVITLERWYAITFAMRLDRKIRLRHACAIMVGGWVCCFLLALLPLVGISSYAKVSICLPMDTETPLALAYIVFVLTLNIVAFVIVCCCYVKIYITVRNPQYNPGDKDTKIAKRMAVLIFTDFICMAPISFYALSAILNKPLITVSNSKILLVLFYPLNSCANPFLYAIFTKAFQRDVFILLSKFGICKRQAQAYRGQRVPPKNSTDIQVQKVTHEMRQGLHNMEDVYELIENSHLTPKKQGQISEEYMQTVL
Chain of Thyrotropin-releasing hormone receptor (Homo sapiens) (P34981 whole entry, looked up): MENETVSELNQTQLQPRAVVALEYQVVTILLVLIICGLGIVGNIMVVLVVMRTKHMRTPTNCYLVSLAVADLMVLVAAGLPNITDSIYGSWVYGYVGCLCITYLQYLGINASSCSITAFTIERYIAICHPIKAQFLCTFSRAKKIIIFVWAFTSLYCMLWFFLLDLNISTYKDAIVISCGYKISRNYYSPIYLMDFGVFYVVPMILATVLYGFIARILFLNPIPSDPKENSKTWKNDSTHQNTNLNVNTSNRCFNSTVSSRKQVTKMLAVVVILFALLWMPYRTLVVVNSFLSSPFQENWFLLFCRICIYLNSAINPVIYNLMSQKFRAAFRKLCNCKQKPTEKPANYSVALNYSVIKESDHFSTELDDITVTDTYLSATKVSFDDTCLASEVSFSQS
Chain of Androgen receptor (Homo sapiens) (P10275 whole entry, looked up): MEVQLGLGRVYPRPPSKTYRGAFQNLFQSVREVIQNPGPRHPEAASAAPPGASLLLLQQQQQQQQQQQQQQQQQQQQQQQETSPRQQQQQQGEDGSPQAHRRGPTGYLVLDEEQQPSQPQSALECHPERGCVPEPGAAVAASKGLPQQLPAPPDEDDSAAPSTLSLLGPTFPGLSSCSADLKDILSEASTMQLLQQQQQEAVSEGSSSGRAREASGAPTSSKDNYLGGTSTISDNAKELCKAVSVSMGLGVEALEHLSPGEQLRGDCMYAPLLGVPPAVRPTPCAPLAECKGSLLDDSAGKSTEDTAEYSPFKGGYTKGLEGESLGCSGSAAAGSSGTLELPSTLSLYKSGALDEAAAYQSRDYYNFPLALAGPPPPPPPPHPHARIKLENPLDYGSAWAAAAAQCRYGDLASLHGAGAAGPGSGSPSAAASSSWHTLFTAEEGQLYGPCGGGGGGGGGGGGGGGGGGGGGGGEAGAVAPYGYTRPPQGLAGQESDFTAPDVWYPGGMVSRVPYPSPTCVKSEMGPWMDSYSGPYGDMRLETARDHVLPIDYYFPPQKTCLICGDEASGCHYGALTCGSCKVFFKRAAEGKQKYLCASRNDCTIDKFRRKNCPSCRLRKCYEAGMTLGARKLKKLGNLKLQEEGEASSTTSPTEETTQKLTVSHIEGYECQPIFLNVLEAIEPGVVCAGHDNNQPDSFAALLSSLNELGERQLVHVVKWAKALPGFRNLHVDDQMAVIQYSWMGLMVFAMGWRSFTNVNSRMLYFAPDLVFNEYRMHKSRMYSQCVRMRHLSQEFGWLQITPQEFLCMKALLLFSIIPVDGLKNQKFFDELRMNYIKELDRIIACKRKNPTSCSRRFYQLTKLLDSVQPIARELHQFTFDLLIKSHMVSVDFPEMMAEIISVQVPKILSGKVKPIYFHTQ
Chain of Progesterone receptor (Homo sapiens) (P06401 whole entry, looked up): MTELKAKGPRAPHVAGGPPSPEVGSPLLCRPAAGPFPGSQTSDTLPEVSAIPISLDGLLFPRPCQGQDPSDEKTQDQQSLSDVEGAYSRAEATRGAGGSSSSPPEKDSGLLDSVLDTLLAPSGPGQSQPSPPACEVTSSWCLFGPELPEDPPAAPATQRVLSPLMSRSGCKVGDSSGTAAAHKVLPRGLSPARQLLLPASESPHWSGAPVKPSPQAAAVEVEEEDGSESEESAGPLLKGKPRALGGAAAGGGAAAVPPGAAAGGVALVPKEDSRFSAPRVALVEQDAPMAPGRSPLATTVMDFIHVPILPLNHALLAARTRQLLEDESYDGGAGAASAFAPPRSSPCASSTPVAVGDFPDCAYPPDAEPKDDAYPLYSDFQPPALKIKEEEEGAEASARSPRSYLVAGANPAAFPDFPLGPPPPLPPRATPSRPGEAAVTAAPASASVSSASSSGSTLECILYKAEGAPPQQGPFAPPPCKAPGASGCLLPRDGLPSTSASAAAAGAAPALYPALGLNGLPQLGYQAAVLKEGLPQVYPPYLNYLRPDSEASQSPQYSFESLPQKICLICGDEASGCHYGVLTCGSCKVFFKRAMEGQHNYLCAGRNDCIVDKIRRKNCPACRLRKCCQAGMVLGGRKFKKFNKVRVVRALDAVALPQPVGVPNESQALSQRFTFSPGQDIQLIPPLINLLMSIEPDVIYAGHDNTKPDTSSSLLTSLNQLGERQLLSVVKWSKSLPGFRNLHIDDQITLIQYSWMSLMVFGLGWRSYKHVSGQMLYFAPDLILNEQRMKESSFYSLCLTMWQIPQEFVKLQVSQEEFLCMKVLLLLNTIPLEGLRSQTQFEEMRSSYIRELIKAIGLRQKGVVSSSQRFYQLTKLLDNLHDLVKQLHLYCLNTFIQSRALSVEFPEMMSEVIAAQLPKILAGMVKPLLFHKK
Chain of Estrogen receptor (Homo sapiens) (P03372 whole entry, looked up): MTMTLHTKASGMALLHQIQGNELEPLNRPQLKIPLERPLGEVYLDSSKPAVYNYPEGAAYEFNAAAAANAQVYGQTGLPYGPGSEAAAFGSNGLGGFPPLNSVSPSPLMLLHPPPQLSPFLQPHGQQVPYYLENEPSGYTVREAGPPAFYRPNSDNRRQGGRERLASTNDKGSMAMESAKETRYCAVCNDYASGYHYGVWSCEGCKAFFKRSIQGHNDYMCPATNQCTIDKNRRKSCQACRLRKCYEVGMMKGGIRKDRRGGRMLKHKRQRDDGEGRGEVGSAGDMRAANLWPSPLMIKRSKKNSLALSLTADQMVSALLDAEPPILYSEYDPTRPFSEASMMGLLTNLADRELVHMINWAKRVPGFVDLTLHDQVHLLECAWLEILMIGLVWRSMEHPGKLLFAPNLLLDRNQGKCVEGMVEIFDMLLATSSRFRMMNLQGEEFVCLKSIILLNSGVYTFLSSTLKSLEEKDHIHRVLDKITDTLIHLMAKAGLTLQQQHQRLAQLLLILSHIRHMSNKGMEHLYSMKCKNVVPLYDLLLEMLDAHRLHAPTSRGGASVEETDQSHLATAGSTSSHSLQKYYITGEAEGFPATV

SMILES | Potency [1] | Potency [2] | Potency [3] | Potency [4] | Potency [5] | outcome [6] | Potency [7] | Potency [8] | Potency [9] | Potency [10] | Potency [11] | Potency [12] | Potency [13] | Potency [14] | Potency [15] | Potency [16] | Potency [17] | Potency [18]
Cc1cc(O)c(C(C)(C)C)cc1C(C)(C)C | 48.6 µM (active) | 54.5 µM (active) | inactive | 61.1 µM (active) | inactive | inactive | inactive | 48.6 µM (active) | 49 µM (active) | inactive | inactive |  |  |  |  |  |  | 
COC(=O)C1=C(C)NC(C)=C(C(=O)OCC(C)C)C1c1ccccc1[N+](=O)[O-] (stereo not drawn) | 12.2 µM (active) |  |  | inactive | inactive | inactive | inactive |  | inactive | inactive | inactive | inactive | 54.5 µM (active) and inactive | 10.6 µM (active) | inactive |  |  | 
N=C1N=C(N)c2cc3ccccc3cc21 | 0.969 µM (active) | 21.7 µM (active) |  | 38.6 µM (active) | inactive |  |  |  |  |  | inactive |  |  |  |  | 27.3 µM (active) | inactive | 
C=CC(=O)OCCn1c(=O)n(CCOC(=O)C=C)c(=O)n(CCOC(=O)C=C)c1=O | 5.45 µM (active) |  |  |  |  | inactive | inactive |  |  |  | inactive | 21.7 µM (active) | 48.6 µM (active) |  | inactive | 21.7 µM (active) |  | 
CCN(CCC#N)c1ccc(N=Nc2c(Cl)cc([N+](=O)[O-])cc2Cl)cc1 | inactive |  |  |  | inactive | inactive | inactive | inactive | inactive | inactive | inactive | 17.2 µM (active) | 8.63 µM (active) |  | inactive | inactive | inactive | 
NNC(=O)c1cccc(C(=O)NN)c1 | inactive |  | inactive | inactive | inactive |  |  |  | inactive | inactive | inactive | inactive | inactive | inactive | inactive | inactive | inactive | 
COc1cccc(N)c1 | inactive |  |  | inactive |  | inactive | inactive |  | inactive | inactive | inactive | inactive | inactive | inactive |  | inactive | inactive | inactive
Oc1ccc(C2(c3ccc(O)cc3)CC3CC2C2CCCC32)cc1 (stereo not drawn) | 20.8 µM (active) | 26.2 µM (active) | inactive | 26.2 µM (active) | inactive |  |  | 58.7 µM (active) | inactive | inactive | inactive |  |  |  |  | 41.6 µM (active) | inactive | 
